# Where “and” joins values, the source holds several entries; their conditions need not be identical. Equal entries are not always repeated. Records with an inconclusive call do not appear. Some structures have more than one record in an assay (separate samples or runs), and their calls can disagree. Calls of active or inactive are those of the source. The calls were made as follows: active = hit-call score of the fitted dose curve at least 0.9, where 1 is the maximum; inconclusive = response in the unintended direction; inactive = score below 0.9.
# Legend:
# [1] = target: rat Acetylcholinesterase (AChE), Ache (gene 83817) (UniProt P37136); assay: NVS_ENZ_rAChE: NovaScreen (NVS) Enzymatic Assay for rat Acetylcholinesterase (AChE) (AID 2283233)
# rat Acetylcholinesterase (AChE), Ache (gene 83817), sequence (P37136 whole entry, looked up): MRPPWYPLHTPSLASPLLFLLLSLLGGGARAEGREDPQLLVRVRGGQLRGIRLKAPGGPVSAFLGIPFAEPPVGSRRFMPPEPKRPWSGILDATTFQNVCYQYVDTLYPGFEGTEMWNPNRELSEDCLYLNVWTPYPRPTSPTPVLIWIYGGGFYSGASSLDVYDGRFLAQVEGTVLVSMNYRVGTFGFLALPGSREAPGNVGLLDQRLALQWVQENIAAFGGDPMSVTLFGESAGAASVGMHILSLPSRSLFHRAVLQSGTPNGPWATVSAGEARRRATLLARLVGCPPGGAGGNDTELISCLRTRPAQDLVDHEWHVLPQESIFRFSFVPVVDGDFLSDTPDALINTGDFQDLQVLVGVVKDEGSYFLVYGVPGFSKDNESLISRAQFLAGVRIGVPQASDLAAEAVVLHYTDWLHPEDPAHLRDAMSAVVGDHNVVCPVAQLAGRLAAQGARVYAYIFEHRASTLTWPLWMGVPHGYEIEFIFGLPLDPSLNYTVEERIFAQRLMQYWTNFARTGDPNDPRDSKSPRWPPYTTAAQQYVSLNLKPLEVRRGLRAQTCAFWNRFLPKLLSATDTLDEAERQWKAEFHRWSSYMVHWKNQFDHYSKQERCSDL
# In short: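 Rat brain membrane acetylcholinesterase activity measured colorimetrically 0.33 h after compound addition, loss of signal relative to DMSO. Primary screen in duplicate at 25 uM; actives re-run as concentration-response with 50 uM top concentration.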
# [2] = target: human Vascular Endothelial Growth Factor Receptor 2 (VEGFR2), KDR (gene 3791) (UniProt P35968); assay: NVS_ENZ_hVEGFR2: NovaScreen (NVS) Enzymatic Assay for human Vascular Endothelial Growth Factor Receptor 2 (VEGFR2) (AID 2283230)
# In short: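 Cell-free recombinant VEGFR2 kinase, fluorescent substrate with electrophoretic mobility-shift separation; read 1 h after dosing. Screened at 25 uM in duplicate, hits to concentration-response up to 50 uM; loss-of-signal versus DMSO.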
# [3] = target: sheep Cyclooxygenase-2 (Cox2), PTGS2 (gene 443460) (UniProt P79208); assay: NVS_ENZ_oCOX2: NovaScreen (NVS) Enzymatic Assay for sheep Cyclooxygenase-2 (Cox2) (AID 2283231)
# sheep Cyclooxygenase-2 (Cox2), PTGS2 (gene 443460), sequence (P79208 whole entry, looked up): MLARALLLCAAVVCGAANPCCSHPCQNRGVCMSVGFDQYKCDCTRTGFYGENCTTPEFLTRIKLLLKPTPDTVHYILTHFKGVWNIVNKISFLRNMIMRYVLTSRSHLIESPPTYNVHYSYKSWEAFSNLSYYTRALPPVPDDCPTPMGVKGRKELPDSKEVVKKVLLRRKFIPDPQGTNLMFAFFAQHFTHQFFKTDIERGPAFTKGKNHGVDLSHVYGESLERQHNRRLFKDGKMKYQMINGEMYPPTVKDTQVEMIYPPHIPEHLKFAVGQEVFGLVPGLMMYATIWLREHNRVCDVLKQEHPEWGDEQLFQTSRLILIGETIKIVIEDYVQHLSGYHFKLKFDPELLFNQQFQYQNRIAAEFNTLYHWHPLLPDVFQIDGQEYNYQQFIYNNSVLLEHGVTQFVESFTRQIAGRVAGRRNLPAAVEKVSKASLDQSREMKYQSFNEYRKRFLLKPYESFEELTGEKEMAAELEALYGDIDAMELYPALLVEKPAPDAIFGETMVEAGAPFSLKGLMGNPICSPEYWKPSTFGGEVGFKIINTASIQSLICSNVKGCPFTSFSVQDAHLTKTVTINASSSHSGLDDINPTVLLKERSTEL
# In short: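 Compounds were first run at 25 uM in duplicate against tissue-extracted ovine COX-2; those passing a preset inhibition threshold went to singleton concentration-response testing with a 50 uM maximum. Read-out: absorbance at 0.66 hour.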
# [4] = system: rat Monoamine Oxidase, MAO-A, Peripheral (MAOAP), gene 29253; assay: NVS_ENZ_rMAOAP: NovaScreen (NVS) Enzymatic Assay for rat Monoamine Oxidase, MAO-A, Peripheral (MAOAP) (AID 2283237)
# In short: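 Rat liver mitochondrial membranes served as the MAO-A source, with enzyme activity measured by radiometric scintillation counting 1.17 hours after dosing. Loss of signal was fitted against DMSO; primary screen used 25 uM in duplicate, follow-up used concentration series.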
# [5] = target: rat Monoamine Oxidase, MAO-B, Central (MAOBC), Maob (gene 25750) (UniProt P19643); assay: NVS_ENZ_rMAOBC: NovaScreen (NVS) Enzymatic Assay for rat Monoamine Oxidase, MAO-B, Central (MAOBC) (AID 2283238)
# rat Monoamine Oxidase, MAO-B, Central (MAOBC), Maob (gene 25750), sequence (P19643 whole entry, looked up): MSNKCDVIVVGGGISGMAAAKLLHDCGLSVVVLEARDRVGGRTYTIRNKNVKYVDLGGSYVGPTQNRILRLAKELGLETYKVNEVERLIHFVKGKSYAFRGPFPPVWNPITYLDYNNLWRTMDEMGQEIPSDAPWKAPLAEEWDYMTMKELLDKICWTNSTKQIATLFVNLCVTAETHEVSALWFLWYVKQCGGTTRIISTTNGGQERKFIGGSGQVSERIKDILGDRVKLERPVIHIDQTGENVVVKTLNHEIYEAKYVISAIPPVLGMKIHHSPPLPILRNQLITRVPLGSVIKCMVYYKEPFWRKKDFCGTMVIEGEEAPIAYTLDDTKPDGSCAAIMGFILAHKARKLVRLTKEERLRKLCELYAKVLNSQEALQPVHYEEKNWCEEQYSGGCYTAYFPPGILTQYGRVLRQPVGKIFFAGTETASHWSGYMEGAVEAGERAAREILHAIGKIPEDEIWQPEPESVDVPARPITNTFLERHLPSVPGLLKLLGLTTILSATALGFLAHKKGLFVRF
# In short: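 MAO-B activity in rat brain tissue preparation, cell-free, measured radiometrically by scintillation counting 1.17 h after dosing. Screened in duplicate at 25 uM; actives then in concentration-response up to 50 uM. Loss of signal versus DMSO scored.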
# [6] = system: bovine Angiotensin II Receptor Type 2 (AT2), gene 407157; assay: NVS_GPCR_bAT2: NovaScreen (NVS) G Protein-Coupled Receptor Assay for bovine Angiotensin II Receptor Type 2 (AT2) (AID 2283240)
# In short: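 Radioligand displacement on bovine cerebellar membranes, 1 hour incubation, filter-based scintillation counting; loss of signal vs DMSO. Duplicate single-point screen at 25 uM, then concentration-response to 50 uM maximum.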
# [7] = system: rat Monoamine Oxidase, MAO-A, Central (MAOAC), gene 29253; assay: NVS_ENZ_rMAOAC: NovaScreen (NVS) Enzymatic Assay for rat Monoamine Oxidase, MAO-A, Central (MAOAC) (AID 2283243);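 also: potency refers to inhibition seen as signal drop below DMSO baseline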
# In short: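 Steps: rat brain protein extract dosed with test chemical (25 uM, duplicate, primary); incubated 1.5 h; radiolabelled product separated from substrate and counted. Signal loss versus DMSO scored as inhibition.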
# [8] = NVS_GPCR_bNPY_NonSelective: NovaScreen (NVS) G Protein-Coupled Receptor Assay for bovine Neuropeptide Y (NPY) Receptor, Non-selective Binding (AID 2283245)
# In short: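 Bovine hippocampal membranes incubated 1 hour with radioligand and test chemical. Bound ligand measured by filter-based scintillation counting. Single-concentration screen at 25 uM in duplicate, then concentration-response up to 50 uM.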
# [9] = target: human Vascular Endothelial Growth Factor Receptor 3 (VEGFR3), FLT4 (gene 2324) (UniProt P35916); assay: NVS_ENZ_hVEGFR3: NovaScreen (NVS) Enzymatic Assay for human Vascular Endothelial Growth Factor Receptor 3 (VEGFR3) (AID 2283229)
# In short: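 Cell-free recombinant VEGFR3 kinase reaction with fluorescent substrate, read 1 h after dosing by electrophoretic mobility shift separation of substrate and product. Single-concentration duplicate screen at 25 uM, then concentration-response up to 50 uM; loss of activity versus DMSO.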
# [10] = target: rat Monoamine Oxidase, MAO-B, Peripheral (MAOBP), Maob (gene 25750) (UniProt P19643); assay: NVS_ENZ_rMAOBP: NovaScreen (NVS) Enzymatic Assay for rat Monoamine Oxidase, MAO-B, Peripheral (MAOBP) (AID 2283242)
# rat Monoamine Oxidase, MAO-B, Peripheral (MAOBP), Maob (gene 25750), sequence (P19643 whole entry, looked up): as above
# [11] = target: rabbit Imidazoline 2 Central (I2C), CKB (gene 100009085) (UniProt P00567); assay: NVS_ENZ_rabI2C: NovaScreen (NVS) Enzymatic Assay for rabbit Imidazoline 2 Central (I2C) (AID 2283228)
# rabbit Imidazoline 2 Central (I2C), CKB (gene 100009085), sequence (P00567 whole entry, looked up): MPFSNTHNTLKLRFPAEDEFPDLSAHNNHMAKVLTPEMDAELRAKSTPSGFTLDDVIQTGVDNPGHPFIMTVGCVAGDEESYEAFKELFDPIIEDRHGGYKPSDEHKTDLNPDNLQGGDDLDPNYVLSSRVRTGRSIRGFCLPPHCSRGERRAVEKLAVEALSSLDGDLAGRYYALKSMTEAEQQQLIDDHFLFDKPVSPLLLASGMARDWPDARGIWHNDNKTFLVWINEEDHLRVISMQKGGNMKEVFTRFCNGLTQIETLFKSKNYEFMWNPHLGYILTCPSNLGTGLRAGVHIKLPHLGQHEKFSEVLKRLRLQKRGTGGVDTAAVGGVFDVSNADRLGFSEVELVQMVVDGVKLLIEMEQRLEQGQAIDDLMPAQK
# In short: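 Rabbit brain membranes, cell-free; readout by filter-based scintillation counting 1.5 hours after dosing, loss of signal vs DMSO. Initial duplicate test at 25 uM, then concentration-response with 50 uM top concentration.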
# [12] = target: human Vascular Endothelial Growth Factor Receptor 1 (VEGFR1), FLT1 (gene 2321) (UniProt P17948); assay: NVS_ENZ_hVEGFR1: NovaScreen (NVS) Enzymatic Assay for human Vascular Endothelial Growth Factor Receptor 1 (VEGFR1) (AID 2283226)
# In short: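 Cell-free assay of recombinant human VEGFR1 kinase with substrate, measured 1 h after dosing; fluorescence with electrophoretic mobility-shift separation of substrate and product, referenced to DMSO; primary screen at 25 uM in duplicate, actives then run in concentration series.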
# [13] = target: rat Catechol-O-Methyl Transferase (COMT), Comt (gene 24267) (UniProt P22734); assay: NVS_ENZ_rCOMT: NovaScreen (NVS) Enzymatic Assay for rat Catechol-O-Methyl Transferase (COMT) (AID 2283235)
# In short: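 Cell-free enzyme activity with protein extracted from rat dorsal striatum, measured by HPLC with absorbance detection. Compounds screened at 25 uM in duplicate; actives then run in concentration-response up to 50 uM, loss of signal versus DMSO.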
# [14] = target: rat Constitutive Nitric Oxide Synthase (CNOS), Nos1 (gene 24598) (UniProt P29476); assay: NVS_ENZ_rCNOS: NovaScreen (NVS) Enzymatic Assay for rat Constitutive Nitric Oxide Synthase (CNOS) (AID 2283236)
# rat Constitutive Nitric Oxide Synthase (CNOS), Nos1 (gene 24598), sequence (P29476 whole entry, looked up): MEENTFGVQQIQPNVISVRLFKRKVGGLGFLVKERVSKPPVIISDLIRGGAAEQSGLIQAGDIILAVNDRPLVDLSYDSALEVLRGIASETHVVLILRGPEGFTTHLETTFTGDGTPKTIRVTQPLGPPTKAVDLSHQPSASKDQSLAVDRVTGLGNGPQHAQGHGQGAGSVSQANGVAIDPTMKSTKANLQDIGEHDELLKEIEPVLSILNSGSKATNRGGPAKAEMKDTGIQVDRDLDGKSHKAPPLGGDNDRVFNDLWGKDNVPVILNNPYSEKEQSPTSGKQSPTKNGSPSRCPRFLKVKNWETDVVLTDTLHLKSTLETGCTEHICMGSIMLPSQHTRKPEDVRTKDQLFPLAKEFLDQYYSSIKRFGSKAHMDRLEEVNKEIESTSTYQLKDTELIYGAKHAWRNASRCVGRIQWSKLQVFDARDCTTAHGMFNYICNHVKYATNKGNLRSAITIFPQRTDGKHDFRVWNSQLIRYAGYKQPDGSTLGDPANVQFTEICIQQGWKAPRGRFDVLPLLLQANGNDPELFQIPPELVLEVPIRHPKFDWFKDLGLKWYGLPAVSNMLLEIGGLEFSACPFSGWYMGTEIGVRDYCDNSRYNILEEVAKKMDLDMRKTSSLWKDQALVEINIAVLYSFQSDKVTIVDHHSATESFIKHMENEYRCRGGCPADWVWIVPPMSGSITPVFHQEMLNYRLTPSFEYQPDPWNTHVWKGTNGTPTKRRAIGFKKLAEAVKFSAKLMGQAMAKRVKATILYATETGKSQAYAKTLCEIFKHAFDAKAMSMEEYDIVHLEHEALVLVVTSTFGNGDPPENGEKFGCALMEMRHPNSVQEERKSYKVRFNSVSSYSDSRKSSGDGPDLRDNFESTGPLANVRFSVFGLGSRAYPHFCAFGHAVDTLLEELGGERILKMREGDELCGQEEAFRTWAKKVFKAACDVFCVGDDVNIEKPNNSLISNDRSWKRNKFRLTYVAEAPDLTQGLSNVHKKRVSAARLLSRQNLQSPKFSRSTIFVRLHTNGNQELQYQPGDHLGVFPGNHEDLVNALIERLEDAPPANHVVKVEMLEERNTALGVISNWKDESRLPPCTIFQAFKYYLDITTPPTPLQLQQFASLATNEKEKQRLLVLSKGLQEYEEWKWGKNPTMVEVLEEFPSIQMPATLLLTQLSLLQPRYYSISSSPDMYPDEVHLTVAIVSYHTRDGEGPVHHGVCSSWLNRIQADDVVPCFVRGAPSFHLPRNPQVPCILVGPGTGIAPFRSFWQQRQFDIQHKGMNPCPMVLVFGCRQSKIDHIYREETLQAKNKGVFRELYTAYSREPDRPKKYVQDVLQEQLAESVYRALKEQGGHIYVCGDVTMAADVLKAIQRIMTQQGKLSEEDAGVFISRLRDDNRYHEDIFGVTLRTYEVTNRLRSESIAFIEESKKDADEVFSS
# In short: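 Enzyme activity in rat brain membrane preparation, read 1 h after dosing by filter-based radiometric scintillation counting. Primary screen in duplicate at 25 uM; actives (e.g., ≥30% inhibition) then run in concentration-response up to 50 uM.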
# [15] = target: rat Adenylate Cyclase, Forskolin Stimulated, Adcy5 (gene 64532) (UniProt Q04400); assay: NVS_ENZ_rACFSKBinding: NovaScreen (NVS) Enzymatic Assay for rat Adenylate Cyclase, Forskolin Stimulated (AID 2283232)
# rat Adenylate Cyclase, Forskolin Stimulated, Adcy5 (gene 64532), sequence (Q04400 whole entry, looked up): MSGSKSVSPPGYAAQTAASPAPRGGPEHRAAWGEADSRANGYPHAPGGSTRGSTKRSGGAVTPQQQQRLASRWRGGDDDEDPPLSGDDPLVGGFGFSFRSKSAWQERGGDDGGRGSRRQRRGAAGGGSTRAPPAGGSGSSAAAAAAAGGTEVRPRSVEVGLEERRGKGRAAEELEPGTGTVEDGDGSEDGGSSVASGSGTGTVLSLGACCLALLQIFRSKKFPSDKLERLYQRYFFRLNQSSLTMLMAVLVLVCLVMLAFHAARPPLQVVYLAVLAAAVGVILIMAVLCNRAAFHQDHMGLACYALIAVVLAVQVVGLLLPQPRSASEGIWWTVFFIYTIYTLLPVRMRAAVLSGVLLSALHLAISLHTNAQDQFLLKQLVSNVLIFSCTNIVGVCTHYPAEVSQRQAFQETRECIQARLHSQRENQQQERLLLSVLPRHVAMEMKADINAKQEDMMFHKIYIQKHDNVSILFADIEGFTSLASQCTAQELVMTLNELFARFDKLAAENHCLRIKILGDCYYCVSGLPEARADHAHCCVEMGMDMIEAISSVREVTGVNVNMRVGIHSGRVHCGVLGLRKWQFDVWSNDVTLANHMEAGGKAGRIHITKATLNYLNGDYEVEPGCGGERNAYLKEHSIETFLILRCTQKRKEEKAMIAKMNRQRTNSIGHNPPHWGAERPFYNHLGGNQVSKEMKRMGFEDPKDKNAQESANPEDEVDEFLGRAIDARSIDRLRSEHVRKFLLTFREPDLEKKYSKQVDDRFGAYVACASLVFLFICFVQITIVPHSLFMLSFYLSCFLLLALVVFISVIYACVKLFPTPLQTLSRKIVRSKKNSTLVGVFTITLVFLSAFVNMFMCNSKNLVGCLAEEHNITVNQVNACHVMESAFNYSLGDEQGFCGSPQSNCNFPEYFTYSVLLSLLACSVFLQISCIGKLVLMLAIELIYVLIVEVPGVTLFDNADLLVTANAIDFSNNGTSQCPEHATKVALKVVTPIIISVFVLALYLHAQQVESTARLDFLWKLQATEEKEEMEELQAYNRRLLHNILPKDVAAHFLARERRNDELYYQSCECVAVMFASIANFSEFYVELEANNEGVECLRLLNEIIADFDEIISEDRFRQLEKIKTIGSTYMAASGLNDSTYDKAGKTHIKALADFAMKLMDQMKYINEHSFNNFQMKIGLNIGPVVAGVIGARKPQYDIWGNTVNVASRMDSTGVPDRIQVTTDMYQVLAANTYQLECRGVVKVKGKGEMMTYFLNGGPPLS
# In short: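 Rat forebrain membrane preparation, cell-free, read 1 h after dosing by filter-based scintillation counting. Primary screen in duplicate at 25 uM; actives (e.g. ≥30% inhibition) rerun in concentration-response up to 50 uM; fit versus DMSO.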
# [16] = target: Adenosine receptor A1 (Bos taurus) (UniProt P28190); assay: NVS_GPCR_bAdoR_NonSelective: NovaScreen (NVS) G Protein-Coupled Receptor Assay for bovine Adenosine Receptor (AdoR), Non-selective Binding (AID 2283244)
# In short: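 Bovine striatal membranes, radioligand displacement binding, 1 h after dosing, filter-based scintillation counting. Screened in duplicate at 25 uM, then concentration-response up to 50 uM; loss of specific binding relative to DMSO.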
# [17] = target: bovine Dopamine Receptor (DR), Non-selective Binding, DRD1 (gene 281125) (UniProt Q95136); assay: NVS_GPCR_bDR_NonSelective: NovaScreen (NVS) G Protein-Coupled Receptor Assay for bovine Dopamine Receptor (DR), Non-selective Binding (AID 2283241)
# In short: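 Bovine striatal membranes; radioligand displacement read by filtration and scintillation counting 1 h after dosing, loss of signal vs DMSO. Screened in duplicate at 25 uM, then concentration-response for hits.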
# [18] = system: guinea pig Leukotriene B4 Receptor (LTB4), gene 100379538; assay: NVS_GPCR_gLTB4: NovaScreen (NVS) G Protein-Coupled Receptor Assay for guinea pig Leukotriene B4 Receptor (LTB4) (AID 2283247)
# In short: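 Radioligand displacement on guinea pig spleen membranes, filter-based scintillation counting 2 h after dosing. Primary duplicate single point at 25 uM; hits over threshold (e.g. 30% inhibition) run in concentration-response up to 50 uM, DMSO baseline.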
# [19] = system: bovine Histamine 1 Receptor (H1), gene 281231; assay: NVS_GPCR_bH1: NovaScreen (NVS) G Protein-Coupled Receptor Assay for bovine Histamine 1 Receptor (H1) (AID 2283246)
# In short: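 Radioligand displacement on bovine cerebellar membranes, 1 h after dosing, filter-based scintillation read-out; loss of signal vs DMSO. Duplicate single-concentration screen at 25 uM, then concentration-response up to 50 uM for hits.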
compound,measurement,setting,value
O=[N+]([O-])c1cc(C(F)(F)F)c(Cl)c([N+](=O)[O-])c1Nc1ncc(C(F)(F)F)cc1Cl,outcome,[1],inactive
CCCSP(=O)(OCC)Oc1ccc(Br)cc1Cl (configuration not stated),AC50,[1],2.32 µM (active)
CC[C@H](C)[C@H]1O[C@]2(C=C[C@@H]1C)C[C@@H]1C[C@@H](C/C=C(\C)[C@@H](O[C@H]3C[C@H](OC)[C@@H](O[C@H]4C[C@H](OC)[C@@H](NC)[C@H](C)O4)[C@H](C)O3)[C@@H](C)/C=C/C=C3\CO[C@@H]4[C@H](O)C(C)=C[C@@H](C(=O)O1)[C@]34O)O2,outcome,[2],inactive
same,AC50,[3],0.0396 µM (active)
same,outcome,[4],inactive
same,outcome,[5],inactive
same,outcome,[6],inactive
same,outcome,[7],inactive
same,AC50,[8],20.6 µM (active)
CCCOc1nn(C(=O)NS(=O)(=O)c2ccccc2C(=O)OC)c(=O)n1C,outcome,[9],inactive
FC(F)C(F)(F)OCC(Cn1cncn1)c1ccc(Cl)cc1Cl (configuration not stated),AC50,[3],0.67 µM (active)
same,outcome,[10],inactive
CC(=NC#N)N(C)Cc1ccc(Cl)nc1,outcome,[1],inactive
same,AC50,[7],13.3 µM (active)
CCC(=O)Nc1ccc(Cl)c(Cl)c1,AC50,[11],15.7 µM (active)
same,AC50,[4],6.9 µM (active)
same,AC50,[5],13 µM (active)
same,AC50,[10],25 µM (active)
same,AC50,[7],15.3 µM (active)
CN(C)[C@@H]1C(=O)C(C(N)=O)=C(O)[C@@]2(O)C(=O)C3=C(O)c4c(O)cccc4[C@@](C)(O)[C@H]3[C@H](O)[C@@H]12,AC50,[12],3.49 µM (active)
same,outcome,[12],inactive
same,AC50,[9],6.44 µM (active) and 3.42 µM (active) and 969 nM (active)
same,AC50,[2],12.3 µM (active) and 18.2 µM (active)
same,outcome,[2],inactive
same,AC50,[3],1.89 µM (active)
same,AC50,[13],3.33 µM (active) and 1.72 µM (active)
same,AC50,[14],5.33 µM (active)
S=C1NCCN1,outcome,[15],inactive
same,AC50,[1],14.3 µM (active)
same,outcome,[10],inactive
CCOP(=S)(OCC)SCCSCC,outcome,[12],inactive
CCOC(=O)CC(SP(=O)(OC)OC)C(=O)OCC (configuration not stated),AC50,[1],0.917 µM (active)
same,outcome,[16],inactive
COP(=O)(OC)SCn1c(=O)oc2cc(Cl)cnc21,AC50,[1],2.11 µM (active)
CCC(=NOC/C=C/Cl)C1=C(O)CC(C2CCOCC2)CC1=O (configuration not stated),outcome,[9],inactive
CCOP(=S)(OCC)OC(Cl)C(Cl)(Cl)Cl (configuration not stated),outcome,[15],inactive
same,AC50,[1],4.06 µM (active)
N#CSCSC#N,AC50,[15],25 µM (active)
CCCCSP(=O)(SCCCC)SCCCC,AC50,[14],6.6 µM (active)
CNC(=O)Oc1cccc2c1OC(C)(C)O2,AC50,[1],0.797 µM (active)
CNC(=O)ON=C(C)SC,AC50,[1],3.86 µM (active)
CNC(=O)ON=C(SC)C(=O)N(C)C,AC50,[1],3.26 µM (active)
C#CC(C)(C)NC(=O)c1cc(Cl)cc(Cl)c1,outcome,[11],inactive
Cc1ccn2nc(S(=O)(=O)Nc3c(F)cccc3F)nc2n1,outcome,[15],inactive
COP(=O)(OC)OC(Br)C(Cl)(Cl)Br (configuration not stated),AC50,[15],14.6 µM (active)
same,AC50,[1],1.01 µM (active)
same,outcome,[5],inactive
same,AC50,[16],25 µM (active)
same,outcome,[8],inactive
CCCCN(CC)c1c([N+](=O)[O-])cc(C(F)(F)F)cc1[N+](=O)[O-],outcome,[14],inactive
CON=C(C(=O)OC)c1ccccc1CON=C(C)c1cccc(C(F)(F)F)c1,outcome,[6],inactive
CCOP(=S)(OCC)Oc1ccc([N+](=O)[O-])cc1,outcome,[17],inactive
same,AC50,[18],7.9 µM (active)
CCCCOC(=O)c1ccccc1C(=O)O,outcome,[17],inactive
CN(C)C(=O)Nc1cccc(C(F)(F)F)c1,outcome,[19],inactive
CCOP(=O)(SC(C)CC)N1CCSC1=O (configuration not stated),outcome,[19],inactive
O=C(O)c1cc(Oc2ccc(C(F)(F)F)cc2Cl)ccc1[N+](=O)[O-],outcome,[18],inactive

# — PubChem BioAssay (EPA / NIEHS)
